Results on 38 molecules are retold here after PubChem BioAssay (NCATS).

Values without a mark were called inactive. Results filed as inconclusive are left out. Activity calls are given as the source filed them. Calls come from the whole dose curve; as a rule, active = well fitted inhibition curve with a large enough effect; inconclusive = small, poorly fitted or top-dose-only effect; inactive = flat fitted curve, though single readings scatter.

Sequence of Glutathione peroxidase 1 (Homo sapiens) (P07203 whole entry, looked up): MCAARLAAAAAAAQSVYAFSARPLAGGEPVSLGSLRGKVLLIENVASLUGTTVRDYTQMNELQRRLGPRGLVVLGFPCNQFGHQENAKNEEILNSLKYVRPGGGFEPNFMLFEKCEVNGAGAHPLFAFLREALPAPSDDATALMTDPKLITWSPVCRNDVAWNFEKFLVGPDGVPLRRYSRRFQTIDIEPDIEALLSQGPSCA

The first experiment deals with Glutathione peroxidase 1 (Homo sapiens) (UniProt P07203). Kind of experiment: Primary qHTS Assay for Inhibitors of Recombinant Selenoprotein Glutathione Peroxidase 1 (GPX1) (AID 1845191). For activity, negative = inhibition: % is set by controls: 0 for no effect and ±100 for the full control effect. Note: nearly all actives have a fitted effect of over 65% in size. Conditions: recombinant GPX1, GR-coupled NADPH fluorescence, 15 min; series mostly up to 48.8 µM; activity, negative = inhibition: at the top concentration. Put shortly:
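GR-coupled assay: compounds preincubated 30 min at room temperature with GPX1, then reaction started with CHP; final 10 nM GPX1, 1 mM GSH, 0.5 mM CHP, 0.5 mM NADPH, 100 nM GR, 0.01% BSA, pH 7.5 Tris buffer. NADPH fluorescence (340/450 nm) read at 0 and 15 min.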
Take `CO[C@@H](Cc1ccc(OCCc2nc(-c3ccccc3)oc2C)c2ccsc12)C(=O)O`: the result was inactive.
Regarding `COc1cc2c(Nc3ccc(Cl)c(Cl)c3F)ncnc2cc1OCC1C[C@@H]2CN(C)C[C@@H]2C1` (stereo not given in full), the “activity, negative = inhibition” value was -5.43%.
Take `C/C(=C\CCC(C(=O)O)C1CCC2(C)C3=C(CCC12C)C1(C)CCC(=O)C(C)(C)C1CC3)C(=O)O` (stereo not given): the “outcome” value was “inactive [at 27.7 µM]”.
Still for that read-out and setting: under `C/C=C/C=C/C=C/C(=O)O[C@@H]1C=C(CO)C(O)(C(=O)O)[C@@]2(C)CCCC(C)(C)[C@H]12` (stereo not given in full) stands “inactive [at 27.7 µM]”; under `COc1ccc2cc(OCC3(C(=O)O)CN(C(=O)c4ccc(F)cc4)C3)ccc2c1`, “inactive”.
In the case of `C=C(C(=O)O)[C@@H]1CC=C2CCC[C@H](C)[C@@]2(C)C1`, the result was inactive.
Take `CC(C)C(=O)c1cn(CC(=O)COc2ccc(Oc3ccccc3)cc2)c2ccc(C(=O)O)cc12`: the “activity, negative = inhibition” value is -24.1%.
The same measure, in the same setting: in the case of `COc1cc(/C=C/C(=O)O[C@H]2[C@H](OC(=O)/C=C/c3cc(OC)c(O)c(OC)c3)O[C@H](CO[C@@H]3O[C@H](CO)[C@@H](O)[C@H](O)[C@H]3O)[C@@H](O)[C@@H]2O)ccc1O` it was -16.1% [at 15.3 µM].
On the same count and under the same terms, in the case of `CC(=O)N[C@H]1CCN(c2ccc(C3=NOC(CN[S+](=O)([O-])C(C)C)C3)cc2F)C1` (stereo not given in full) it was -14.7%.
As for `CC(=O)N1CCN(NC(=O)c2ccc(F)cc2)CC1`, the result was inactive.
Turning to `C#C[C@]1(O)CC[C@H]2[C@@H]3CCC4=C/C(=N/O)CC[C@@H]4[C@H]3CC[C@@]21CC`, the “activity, negative = inhibition” value is -18.2%.
Still for that read-out and setting: under `C=C(C)[C@@H](C)[C@H]1O[C@]23C[C@]4(CO2)C(CCC2[C@@]5(C)CC[C@H](O[C@@H]6OC[C@H](O)[C@H](O[C@@H]7O[C@H](CO)[C@@H](O)[C@H](O)[C@H]7O)[C@H]6O[C@@H]6O[C@@H](CO)[C@H](O)[C@H]6O)C(C)(C)C5CC[C@]24C)C3[C@@](C)(O)[C@@H]1OC(C)=O` (stereo not given in full) stands -12% [at 15.3 µM].

The target in a further experiment is Luciferin 4-monooxygenase (Photinus pyralis) (UniProt P08659). Kind of experiment: Primary firefly luciferase (FLuc) qHTS assay for identification of artifact compounds. (AID 1845220).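 For activity change, negative = inhibition: plate controls were DMSO vehicle for no effect and no enzyme for full effect.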 Note: nearly all actives have a fitted effect of over 60% in size. The note with it: purified firefly luciferase, luminescence, 5 min; series mostly up to 54.1 µM; activity change, negative = inhibition: at the top concentration. Put shortly: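 D-luciferin and ATP (10 uM each, final) in Tris acetate buffer pH 7.6 were incubated with compounds for 15 min at room temperature. The reaction was started with 10 nM Photinus pyralis luciferase and luminescence read after 5 min. Percent inhibition was fitted to a 4-parameter Hill equation.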
A general note: qHTS replaces the single test concentration by a dilution series.
Regarding `O=C(O[C@H]1[C@@H]2C=CO[C@@H](O[C@@H]3O[C@H](CO)[C@@H](O)[C@H](O)[C@H]3O)[C@@H]2[C@@]2(CO)O[C@@H]12)c1ccc(O)c(O)c1`, the “outcome” value was “inactive [at 25.7 µM]”.
`CCN[C@@H]1C[C@H](N)[C@@H](O[C@H]2OC(CN)=CC[C@H]2N)[C@H](O)[C@H]1O[C@H]1OC[C@](C)(O)[C@H](NC)[C@H]1O`: the Potency result was “inactive”.
With `COc1cc(C2c3cc(O)c(OC)cc3CC(CO)C2CO)ccc1O` (stereo not given), the molecule was classed as inactive.
Still for that read-out and setting: in the case of `CC1=CC(=O)CC(C)(CO[C@@H]2O[C@H](CO)[C@@H](O)[C@H](O)[C@H]2O)C1(O)/C=C/C(C)=C/C(=O)O` (stereo not given in full) it was “inactive [at 25.7 µM]”.
Take `O=C1NC(Cc2ccc(O)cc2)C(=O)N2CCCC12` (stereo not given): the “activity change, negative = inhibition” value is -3.33%.
Regarding `CC(=O)NCCCCn1c2c(c3ccccc31)C(=O)NCC2`, the call was inactive.
Still for that read-out and setting: in the case of `COC(=O)C12C(=O)C(C)=C(O)C1(C)C(C)=CC1C34CCC(OC3=O)C(C)(C)C4CCC12C` (stereo not given) it was “inactive [at 25.7 µM]”.
On the same count and under the same terms, under `CC(=O)OC[C@@]12[C@H](O)C[C@]3(C)C(=CCC4[C@@]5(C)CC[C@H](O[C@@H]6O[C@H](C(=O)O)[C@@H](O[C@@H]7O[C@H](CO)[C@@H](O)[C@H](O)[C@H]7O)[C@H](O)[C@H]6O[C@@H]6O[C@H](CO)[C@@H](O)[C@H](O)[C@H]6O)[C@](C)(CO)C5CC[C@]43C)[C@@H]1CC(C)(C)[C@@H](OC(C)=O)[C@@H]2O` (stereo not given in full) stands “inactive [at 11.6 µM]”.
Regarding `C[C@@H]1O[C@@H](O[C@H]2[C@H](O[C@H]3[C@H](O[C@H]4CC[C@@]5(C)C(CC[C@]6(C)C5CC=C5[C@@H]7CC(C)(C(=O)O)C[C@@H](O)[C@]7(C)CC[C@]56C)[C@@]4(C)CO)O[C@H](C(=O)O)[C@@H](O)[C@@H]3O)O[C@H](CO)[C@H](O)[C@@H]2O)[C@H](O)[C@H](O)[C@H]1O` (stereo not given in full), the activity change, negative = inhibition is 0.24% [at 11.6 µM].
Still for that read-out and setting: in the case of `CC12CCC3C(C)(C)C(O)CCC3(C)C1Cc1c(oc(C(=O)O)cc1=O)O2` (stereo not given) it was 4.76%; in that of `CC(C)(O)c1ccc2c(c1)C(=O)CC1[C@](C)(CO)CCC[C@]21C` (stereo not given in full), 4.46%.
Same read-out and setting: under `CCCC1=CC2=C(CO1)C(=O)C(C)(OC(=O)c1c(C)cc(OC)cc1O)C(O)C2` (stereo not given) stands -2.16% [at 25.7 µM]; under `CC1(C)CCC(C)(C)c2cc3c(cc21)Sc1ccccc1N=C3c1ccc(C(=O)O)cc1`, 0.975%.
Regarding `C[C@@H]1O[C@@H](O[C@H]2[C@H](OC(=O)[C@]34CCC(C)(C)C[C@H]3C3=CCC5[C@@]6(C)C[C@H](O)[C@H](O[C@@H]7O[C@H](CO[C@@H]8OC[C@H](O)[C@H](O)[C@H]8O)[C@@H](O)[C@H](O)[C@H]7O)C(C)(C)C6CC[C@@]5(C)[C@]3(C)C[C@H]4O)OC[C@@H](O)[C@@H]2O)[C@H](O)[C@H](O[C@@H]2OC[C@](O)(CO)[C@H]2O)[C@H]1O[C@@H]1OC[C@H](O)[C@H](O[C@@H]2OC[C@@H](O)[C@H](O)[C@H]2O)[C@H]1O` (stereo not given in full), the outcome was “inactive [at 11.6 µM]”.
As for `CC(C)c1ccc(CC(=O)N2CCC[C@@H](c3cccc(OC(C)(C)C(=O)O)c3)C2)cc1`, the call was inactive.
Turning to `COC(=O)C1=CO[C@@H](O[C@@H]2O[C@H](COC(=O)/C=C/c3cc(OC)c(O)c(OC)c3)[C@@H](O)[C@H](O)[C@H]2O)[C@@H]2C(CO)=CC[C@H]12`, the “activity change, negative = inhibition” value was 1.86% [at 25.7 µM].
Still for that read-out and setting: in the case of `CC(=O)N(O)CCCCCN1C(=O)CCC1=O` it was -4.63%.
For `CCc1nc(C(N)=O)c(Nc2ccc(N3CCC(N4CCN(C)CC4)CC3)c(OC)c2)nc1NC1CCOCC1`, the molecule was called inactive.
In the case of `OC[C@H]1O[C@@H](n2cnc3c(NCc4ccc(O)cc4)ncnc32)[C@H](O)[C@@H]1O`, the “activity change, negative = inhibition” value is 2.89%.
`C=C(C)[C@H]1C[C@@H](O)C(=C)CC[C@@H](O)C(=C)[C@@H](O)C1`: the “activity change, negative = inhibition” value is 3.08%.
Still for that read-out and setting: under `CC1(C)CCC[C@@]2(C)[C@H]1[C@H](O)C=C1COC(=O)[C@@]12O` stands 4.19%; under `C=C1CC2[C@]3(C)C(=C(O)C(=O)[C@@]2(C)[C@]2(C(=O)OC)C(=O)C(C)OC(=O)[C@@]12C)C(C)(C)C(=O)CC3O` (stereo not given in full), 3.52% [at 25.7 µM].
As for `CO[C@@]12CC3[C@@H]([C@@H](O)[C@@H](OC(C)=O)C4[C@](C)(COC(C)=O)CCC[C@]34C)[C@@H](C)C1=CC(=O)O2` (stereo not given in full), the “outcome” value was “inactive [at 25.7 µM]”.
For `C[C@H]1C[C@H]2[C@@H]3CCC4=CC(=O)C=C[C@]4(C)[C@@]3(F)[C@@H](O)C[C@]2(C)[C@@]1(O)C(=O)COP(=O)(O)O`, the molecule was classed as inactive.
Regarding `CC(C)(O)C1CC=C(C(=O)OCC2OC(Oc3c(O)cc(C(=O)O)cc3O)C(O)C(O)C2O)CC1` (stereo not given), the “outcome” value is “inactive [at 25.7 µM]”.
On the same count and under the same terms, in the case of `COc1cccc(-c2ccc([C@@H](Oc3cc(-c4ccc(C[C@H](N)C(=O)O)cc4)nc(N)n3)C(F)(F)F)cc2)c1` it was “inactive”.
Turning to `CO[C@@H](Cc1ccc(OCCc2nc(-c3ccccc3)oc2C)c2ccsc12)C(=O)O`, the “activity change, negative = inhibition” value is -5.31%.
With `COc1cc2c(Nc3ccc(Cl)c(Cl)c3F)ncnc2cc1OCC1C[C@@H]2CN(C)C[C@@H]2C1` (stereo not given in full), the “activity change, negative = inhibition” value is -8.35%.
`C/C(=C\CCC(C(=O)O)C1CCC2(C)C3=C(CCC12C)C1(C)CCC(=O)C(C)(C)C1CC3)C(=O)O` (stereo not given): the “outcome” value was “inactive [at 25.7 µM]”.
Turning to `C/C=C/C=C/C=C/C(=O)O[C@@H]1C=C(CO)C(O)(C(=O)O)[C@@]2(C)CCCC(C)(C)[C@H]12` (stereo not given in full), the “activity change, negative = inhibition” value was 0.222% [at 25.7 µM].
Turning to `COc1ccc2cc(OCC3(C(=O)O)CN(C(=O)c4ccc(F)cc4)C3)ccc2c1`, the “activity change, negative = inhibition” value is 3.24%.
On the same count and under the same terms, in the case of `C=C(C(=O)O)[C@@H]1CC=C2CCC[C@H](C)[C@@]2(C)C1` it was -9.21%.
As for `CC(C)C(=O)c1cn(CC(=O)COc2ccc(Oc3ccccc3)cc2)c2ccc(C(=O)O)cc12`, the “activity change, negative = inhibition” value was 0.937%.
Regarding `COc1cc(/C=C/C(=O)O[C@H]2[C@H](OC(=O)/C=C/c3cc(OC)c(O)c(OC)c3)O[C@H](CO[C@@H]3O[C@H](CO)[C@@H](O)[C@H](O)[C@H]3O)[C@@H](O)[C@@H]2O)ccc1O`, the “activity change, negative = inhibition” value is -5.6% [at 25.7 µM].
For `CC(=O)N[C@H]1CCN(c2ccc(C3=NOC(CN[S+](=O)([O-])C(C)C)C3)cc2F)C1` (stereo not given in full), the “activity change, negative = inhibition” value is 4.92%.
As to `CC(=O)N1CCN(NC(=O)c2ccc(F)cc2)CC1`, the result was inactive.
In the case of `C#C[C@]1(O)CC[C@H]2[C@@H]3CCC4=C/C(=N/O)CC[C@@H]4[C@H]3CC[C@@]21CC`, the “activity change, negative = inhibition” value is 3.66%.
The same measure, in the same setting: under `C=C(C)[C@@H](C)[C@H]1O[C@]23C[C@]4(CO2)C(CCC2[C@@]5(C)CC[C@H](O[C@@H]6OC[C@H](O)[C@H](O[C@@H]7O[C@H](CO)[C@@H](O)[C@H](O)[C@H]7O)[C@H]6O[C@@H]6O[C@@H](CO)[C@H](O)[C@H]6O)C(C)(C)C5CC[C@]24C)C3[C@@](C)(O)[C@@H]1OC(C)=O` (stereo not given in full) stands 4.34% [at 11.6 µM].
